Sampled rows, rich in hits. Any-hit rate of the full collection: about 13%.
RAM inhibit = yeast RAM network inhibition; S. cerevisiae dse1pr::URA3 reporter, 5-FOA growth OD615, 2 d; analog-sensitive cbk1-as2 kinase mutant strain; inhibition, % at 50 µM; hit rate 1.8% among 190,000; AID 868;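 active means inhibition above a set limit, 3 SD over mean compound inhibition, cut at about 8.4% in these data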;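 further: 0% = DMSO-only wells with no growth and 100% = 10 µM 1-NA-PP1 full growth; inhibition rescues growth on 5-FOA so higher OD means more RAM inhibition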
CHOP inhibitor = CHOP inhibition in unfolded protein response; CHO-K1 CHOP-promoter luciferase, tunicamycin-induced, 15-18 h; inhibition, % at 10 µM; hit rate 3.8% among 220,000; AID 2732;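 active means compounds that reduced the stress-induced luciferase reporter signal by more than about 70% of percent inhibition, limit read from the data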;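 further: 0% = tunicamycin plus vehicle and 100% = wells without tunicamycin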
WT yeast gro inh = growth inhibition of WT yeast, mitochondrial fusion screen. mitochondrial fusion phenotypic screen, WT strain. inhibition, % at 10 µM. hit rate 2.1% among 190,000. AID 1362; in the data active means inhibition above about 58%; tested in S. cerevisiae
Lmaj promast = inhibitors of Leishmania major promastigote growth; hit rate 9% among 200,000; inhibition, % at 10 µM; Leishmania major promastigotes, resazurin fluorescence viability; AID 1063; in the data active means inhibition above about 50%;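 further: promastigotes grown with compound for 44 hours at 28 °C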
CHOP inh conf = confirmation of CHOP induction inhibitors; shares compounds with CHOP inhibitor; CHO-CHOP promoter luciferase reporter, tunicamycin-induced, luminescence; inhibition, % at 10 µM; hit rate 45% among 2,100;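 active means mean of three repeat readings of reporter signal inhibition above a set limit, cut at about 70% in these data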;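 further: 0% = tunicamycin plus vehicle and 100% = wells lacking tunicamycin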
Starred values were filed as active, the others as inactive; / = no result given.

SMILES | RAM inhibit | CHOP inhibitor | WT yeast gro inh | Lmaj promast | CHOP inh conf
S=C(Nc1ccc(Cl)c(Cl)c1)NC1CCN(Cc2ccccc2)CC1 | 1.8 | 105.4* | 73.7* | 94.5* | 37.4
O=C(Nc1nc(NC(=O)c2ccco2)n(-c2ccccc2)n1)c1ccccc1 | 1.1 | 106.3* | 7.8 | 99.9* | 60.0
O=C(Nc1ccccc1)Nc1ccccc1C(=O)NCCCN1CCOCC1 | / | 2.8 | / | / | /
CCOc1cc(N2CCOCC2)c(OCC)cc1NC(=O)CSc1ncn[nH]1 | -0.2 | -22.5 | -0.5 | 4.3 | /
NC(=S)n1[nH]c(-c2ccc([N+](=O)[O-])cc2)c(N=Nc2ccc(O)cc2)c1=O | 1.9 | 106.7* | -14.2 | 97.5* | -20.5
CCn1cc(CNC(=O)/C=C/c2ccc([N+](=O)[O-])cc2)cn1 | 0.9 | 3.0 | -11.2 | -0.6 | /
COc1cc(OC)c(NC(C)C(=O)N2CCCC2)cc1Cl (stereo unspecified) | 1.1 | -4.1 | -4.7 | 1.7 | /
COc1ccccc1N1CCN(C(=O)CSc2ccccc2)CC1 | 0.3 | 4.3 | -11.1 | 2.7 | /
O=C(Nc1ccc(Cl)cc1)Nc1nc(-c2ccccc2O)cs1 | / | 103.9* | / | / | 50.7
S=C(Nc1ccc(Cl)c(Cl)c1)NC1CCCCC1 | 7.1 | 103.3* | -12.6 | 18.0 | 23.5
C/C(=N\NC(=O)COc1ccccc1-c1ccccc1)c1ccc(O)cc1O | / | 103.6* | / | / | 46.0
COc1ccc(Cn2c(SCc3ccccc3C)nc3cc(OC)c(OC)cc3c2=N)cc1 | 0.8 | 107.0* | -1.3 | 100.5* | 119.6*
CC(=O)Nc1ccccc1Sc1ccccc1 | 1.5 | 24.4 | -7.2 | -4.0 | /
CCCCCCOC(=O)Nc1ccc(S(=O)(=O)Nc2cccc([N+](=O)[O-])c2)cc1 | 3.8 | 106.3* | -27.1 | 35.3 | 109.9*
COc1cc(C)ccc1S(=O)(=O)N1CCN(C23CC4CC(CC(C4)C2)C3)CC1 | -0.1 | 105.1* | 3.9 | 22.5 | 12.0
Cc1nnc(SCC(=O)NC(C)(C)C)n1C1CCCCC1 | 0.5 | -0.5 | -18.1 | -6.7 | /
Cc1ccc(S(=O)(=O)N2CCC(=O)N(C(CO)Cc3ccccc3)CC2)cc1 (stereo unspecified) | 0.8 | 0.0 | -8.0 | -10.9 | /
COc1ccc(C(=O)c2c(C(F)(F)F)oc3c2C(=O)c2ccccc2C3=O)cc1OC | 2.4 | 105.9* | 90.4* | 100.3* | 70.6
CC(C)(C)c1ccc(OCC(O)CN(CCO)CC(O)Cn2ccc3ccccc32)cc1 (stereo unspecified) | -1.4 | 103.4* | 10.4 | 45.4 | 4.5
CNC(=O)c1nnsc1S(=O)c1ccc(Cl)cc1 (stereo unspecified) | -1.4 | 107.4* | 58.9 | 100.3* | 7.6
O=C1CSC(c2ccccc2F)N1c1cc(Cl)ccc1O (stereo unspecified) | 2.1 | 11.1 | -2.8 | 1.4 | /
Cc1ccc(OCC(=O)N2CCN(c3nnc(-c4ccc(C)cc4)c4ccccc34)CC2)cc1 | -1.5 | 97.4* | 79.0* | 30.3 | 74.6*
O=C(Nc1nnc(-c2ccccc2)s1)c1ccc(F)cc1 | 0.2 | 102.9* | -2.5 | -4.2 | 35.9
CC(C)(C)c1ccc(OCc2cnc(Cl)s2)cc1 | 1.2 | 39.8 | 36.0 | -6.2 | /
O=C(NCC1CCCO1)c1ccc2c(=O)n(Cc3cccc(Br)c3)c(=S)[nH]c2c1 (stereo unspecified) | 6.1 | 106.7* | 19.1 | -4.6 | -13.9
SMILES | RAM inhibit | CHOP inhibitor | WT yeast gro inh | Lmaj promast | CHOP inh conf
COc1ccc(Br)cc1S(=O)(=O)NCCCN1CCOCC1 | 2.5 | -2.3 | -6.5 | -4.3 | /
O=C(O)c1ccc(N/N=C/c2ccc3nccnc3c2)cc1 | / | 100.9* | / | / | 116.2*
Cc1cc(-c2ccn[nH]2)c(C)s1 | -0.2 | -25.4 | 5.4 | -3.2 | /
COc1ccc(C(=O)NNC(=O)c2ccccn2)cc1 | 0.9 | 104.3* | 55.6 | 26.5 | 124.5*
COc1ccc(-c2cc(CCCC(=O)NCCc3cc(OC)ccc3OC)no2)cc1 | 2.7 | 57.4 | / | 12.5 | /
Oc1ccccc1C1=Nc2ncnn2C(c2ccc(F)cc2)C1 (stereo unspecified) | 1.4 | -20.0 | -3.6 | / | /
Cc1nnc(SC(C)C(=O)Nc2ccc(S(=O)(=O)N3CCCCC3)cc2)s1 (stereo unspecified) | 0.1 | 100.1* | 0.5 | -2.5 | 12.4
CCOCC(=O)Nc1ccccc1C(=O)OCC | -0.6 | 37.7 | 1.9 | -3.0 | /
CC(C)=NOc1cc(NC(=O)CCl)cc([N+](=O)[O-])c1 | 1.1 | 111.5* | 12.7 | 98.6* | 110.2*
Cc1ccc(OCCOc2ccc(Br)cc2/C=N\NC(N)=O)cc1 | 2.5 | 103.3* | -0.5 | 5.0 | 38.8
Nc1ccccc1SCC(=O)Nc1nccs1 | 1.0 | 17.7 | 5.7 | -1.8 | /
CNc1ccccc1C(C)(C)c1cc(-c2cc(C)cc(C)c2)no1 | 3.8 | 40.2 | 57.2 | 0.0 | /
O=C(COC(=O)c1n[nH]c(=O)c2ccccc12)c1ccc(Br)cc1 | 4.9 | 103.8* | 8.7 | -12.9 | -70.2
Cc1ccc(S(=O)(=O)N2CCC(=O)N(CCOCc3ccc(C(F)(F)F)cc3)CC2)cc1 | 0.8 | 59.3 | 18.4 | -5.4 | /
COCCCN1C(=O)c2[nH]nc(-c3ccccc3O)c2C1c1cccc(Cl)c1 (stereo unspecified) | 5.0 | / | -0.2 | 36.0 | /
Cc1c(Cl)cccc1Nc1nc(N)nc(CSC(=S)N2CCOCC2)n1 | 0.0 | 7.2 | 1.2 | 15.8 | /
CN1C(=O)NC(c2ccccc2)C2=C1CN(c1ccc3ccccc3c1)C2=O (stereo unspecified) | 4.7 | 96.3* | -16.5 | -2.2 | 14.6
CC1(c2ccccc2)CC(C)(C)N2C(=O)/C(=C3\SC(=S)NC3=O)c3cccc1c32 (stereo unspecified) | 1.6 | 97.2* | 61.1* | 8.9 | 81.6*
O=C(NCC1CCCO1)c1onc(CSc2cccc3ccccc23)c1C(=O)O (stereo unspecified) | 5.0 | -10.0 | -0.3 | -7.4 | /
Cc1ccccc1N(C(=O)Cc1c[nH]c2ccccc12)C(C(=O)NC1CCCCC1)c1ccco1 (stereo unspecified) | 4.0 | 102.9* | -16.7 | 30.7 | 51.1
Cc1csc(NC(=O)[C@@H]2CCCN2C(=O)c2cccs2)n1 | 2.0 | 6.0 | 1.3 | -4.0 | /
CCN(CC)CCNc1ccc2nnc(CCNS(=O)(=O)c3ccc(C)cc3)n2n1 | 2.0 | -7.9 | -6.6 | -5.8 | /
CCOC(=O)c1c(-c2ccccc2)oc2ccc(O)c(CN3CCOCC3)c12 | 1.2 | 109.3* | 31.0 | 20.4 | 95.8*
Nc1ccc(S(=O)(=O)N2CCCC2)cc1Cl | / | 17.7 | / | / | /
CC(C)(C)c1ccc(NC(=O)Nc2ccc(F)cc2)cc1 | 2.5 | 102.6* | -11.6 | -3.5 | 107.2*
CCCCCCCCCn1c2c(c(=N)c3c1CCC3)CCCC2 | -0.9 | 105.9* | 80.0 | 100.5* | 0.4
Cc1csc(NC(=O)CSc2nnc3c4ccccc4nc(C(C)(C)C)n23)n1 | 7.7 | 105.4* | -4.9 | 7.8 | 124.8*

Screening results from PubChem.
